Assay results from PubChem BioAssay (EPA / NIEHS).
Records with an inconclusive call do not appear. The source made the active and inactive calls. The calls were made as follows: active = hit-call score of the fitted dose curve at least 0.9, where 1 is the maximum; inconclusive = response in the unintended direction; inactive = score below 0.9.

molecular target: human Peripheral-type Benzodiazepine Receptor (PBR), TSPO (gene 706) (UniProt P30536); experiment: NVS_MP_hPBR: NovaScreen (NVS) Membrane Protein Assay for human Peripheral-type Benzodiazepine Receptor (PBR) (AID 2283331);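 also: hits reduce radioligand binding relative to DMSO baseline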
Procedure, shortened: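 Using human colon-derived membranes, this one-endpoint binding test reads radioligand loss by scintillation after 1 h. Screening started at 25 uM in duplicate, with positive and negative controls on every plate, and actives moved to dose series.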

human Peripheral-type Benzodiazepine Receptor (PBR), TSPO (gene 706), sequence (P30536 whole entry, looked up): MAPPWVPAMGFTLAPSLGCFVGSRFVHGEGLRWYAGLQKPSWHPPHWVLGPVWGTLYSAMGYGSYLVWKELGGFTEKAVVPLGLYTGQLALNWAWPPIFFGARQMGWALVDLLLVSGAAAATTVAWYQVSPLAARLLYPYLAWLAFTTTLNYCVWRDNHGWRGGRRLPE

SMILES	outcome	AC50
Cc1ccc(O)c(C)c1	inactive	–
Cc1cc(O)ccc1Cl	–	2.64 µM (active)
Cc1ccccc1CO[C@@H]1C[C@@]2(C(C)C)CC[C@]1(C)O2	–	8.27 µM (active)
CO/C=C(/C(=O)OC)c1ccccc1COc1cccc(C(F)(F)F)n1	–	4.21 µM (active)

molecular target: rat Peripheral-type Benzodiazepine Receptor (PBR), Tspo (gene 24230) (UniProt P16257); experiment: NVS_MP_rPBR: NovaScreen (NVS) Membrane Protein Assay for rat Peripheral-type Benzodiazepine Receptor (PBR) (AID 2283335)
Procedure, shortened: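 Single-concentration duplicate screening at 25 uM preceded concentration-series retesting of actives. Binding of a specific radioligand to rat kidney membrane PBR was read by filtration radiodetection after 1 h, with plate-wise positive and negative controls.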

rat Peripheral-type Benzodiazepine Receptor (PBR), Tspo (gene 24230), sequence (P16257 whole entry, looked up): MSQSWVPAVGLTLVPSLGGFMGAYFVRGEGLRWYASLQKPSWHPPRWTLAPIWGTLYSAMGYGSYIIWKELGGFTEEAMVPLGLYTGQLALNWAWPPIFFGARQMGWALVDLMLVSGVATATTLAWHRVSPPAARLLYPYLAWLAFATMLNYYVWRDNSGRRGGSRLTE

SMILES	outcome	AC50
CC(C)(O)C(=O)Nc1ccc([N+](=O)[O-])c(C(F)(F)F)c1	inactive	–
OCC(O)CO	inactive	–
Cc1ccc(O)c(C)c1	inactive	–
CCOC(=O)C(O)(c1ccc(Cl)cc1)c1ccc(Cl)cc1	–	10 µM (active)
Cc1ccccc1CO[C@@H]1C[C@@]2(C(C)C)CC[C@]1(C)O2	inactive	–
CO/C=C(/C(=O)OC)c1ccccc1COc1cccc(C(F)(F)F)n1	–	0.189 µM (active)
Cc1cc(-c2ccc(N)c(C)c2)ccc1N	–	13.7 µM (active)

molecular target: bovine Gamma-Aminobutyric Acid Type A Receptor Agonist (GABAR Agonist), GABRA1 (gene 780973) (UniProt P08219); experiment: NVS_LGIC_bGABAR_Agonist: NovaScreen (NVS) Ligand-Gated Ion Channel Assay for bovine Gamma-Aminobutyric Acid Type A Receptor Agonist (GABAR Agonist) (AID 2283338)
Procedure, shortened: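 Radioligand binding to bovine cerebellar membranes in agonist format, read by filter-based scintillation counting after 1 h. Primary screen in duplicate at 25 uM, with actives followed in concentration series. Gain of signal versus DMSO.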

bovine Gamma-Aminobutyric Acid Type A Receptor Agonist (GABAR Agonist), GABRA1 (gene 780973), sequence (P08219 whole entry, looked up): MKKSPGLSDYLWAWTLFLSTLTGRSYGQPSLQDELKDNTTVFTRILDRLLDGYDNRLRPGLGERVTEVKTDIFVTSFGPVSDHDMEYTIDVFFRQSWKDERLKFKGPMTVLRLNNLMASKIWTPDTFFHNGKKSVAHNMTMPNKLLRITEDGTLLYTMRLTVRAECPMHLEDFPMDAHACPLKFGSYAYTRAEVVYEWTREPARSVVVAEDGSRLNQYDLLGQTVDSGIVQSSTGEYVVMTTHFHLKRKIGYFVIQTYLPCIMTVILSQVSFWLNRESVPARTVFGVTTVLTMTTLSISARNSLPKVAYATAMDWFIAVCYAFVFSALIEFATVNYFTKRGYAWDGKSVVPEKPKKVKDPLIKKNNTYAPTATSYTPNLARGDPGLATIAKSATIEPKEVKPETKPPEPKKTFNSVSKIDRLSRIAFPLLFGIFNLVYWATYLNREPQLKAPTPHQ

SMILES	outcome
CC#Cc1cc(C)nc(Nc2ccccc2)n1	inactive
CCC(C)c1cc([N+](=O)[O-])cc([N+](=O)[O-])c1O (stereo unspecified)	inactive
c1cc2ccc3cccc4ccc(c1)c2c34	inactive
O=C(O)C(F)(F)C(F)(F)C(F)(F)C(F)(F)C(F)(F)C(F)(F)C(F)(F)C(F)(F)C(F)(F)F	inactive
NS(=O)(=O)C(F)(F)C(F)(F)C(F)(F)C(F)(F)C(F)(F)C(F)(F)C(F)(F)C(F)(F)F	inactive
